Screening results as filed in PubChem BioAssay.
Hits are enriched below; roughly 2% of the tested compounds scored in any of these assays.
MBNL1-CUG inh: MBNL1-poly(CUG) RNA binding inhibition; TR-FRET MBNL1-His/biotin-(CUG)12 binding, 665/545 ratio; actives 0.036% (n = 280,000); Potency, µM (top dose mostly 57.5 µM), for inactives: at the highest dose activity change, negative = inhibition, most hits filed as inhibitors; Q9NR56; AID 2675; active = well fitted inhibition curve with a large enough effect in the signal ratio, with a control signal flat, not every such curve was filed as active; inconclusive = small, poorly fitted or top-dose-only effect, or effect the other way, or a change in a side signal; inactive = no such curve, though single readings can be large or run the other way; the % refers to the signal ratio; also: % is scaled to controls: 0 for no effect and ±100 for the full control effect
Target sequence (Q9NR56 whole entry, looked up): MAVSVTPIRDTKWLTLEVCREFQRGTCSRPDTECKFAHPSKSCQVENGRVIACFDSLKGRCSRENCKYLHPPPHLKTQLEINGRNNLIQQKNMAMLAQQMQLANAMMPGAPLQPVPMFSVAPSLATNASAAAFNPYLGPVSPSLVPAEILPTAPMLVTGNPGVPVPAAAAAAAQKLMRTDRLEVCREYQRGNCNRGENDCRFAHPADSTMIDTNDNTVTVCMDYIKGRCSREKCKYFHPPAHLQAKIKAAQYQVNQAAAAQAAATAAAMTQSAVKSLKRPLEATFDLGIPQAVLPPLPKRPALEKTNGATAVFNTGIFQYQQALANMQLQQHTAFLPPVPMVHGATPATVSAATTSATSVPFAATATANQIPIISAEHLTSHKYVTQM
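His-tagged MBNL1 binding to biotinylated (CUG)12 RNA was measured by TR-FRET using terbium anti-His antibody (0.055 ng/ul final) and streptavidin-XL665 (5 nM final). Compounds were titrated 92 nM to 58 uM; 60 min at room temperature.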
TDP-43 yeast inh: TDP-43 toxicity inhibition in yeast; TDP-43 expressing yeast growth rescue, BacTiter-Glo, 24 h; Potency, µM (highest dose often 46.1 µM), for the others: at the top dose growth rescue (activation), hits mostly activators; actives 1.8% (n = 410,000); also: % of control where 0% means no effect; nearly all actives have a fitted effect of over 50% in size
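Yeast expressing TDP-43 (pregrown in raffinose, seeded at OD600=0.02 in galactose medium) exposed to compounds 24 hr at 30 deg C. Growth read by BacTiter-Glo luminescence; rescue of toxicity appears as increased signal.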
aSyn yeast inh: alpha-synuclein toxicity inhibition in yeast; Yeast expressing alpha-synuclein, growth rescue, BacTiter-Glo, 24 h; Potency, µM (titrated, usually from 46.1 µM), without a hit: at the top dose growth rescue (activation), usual class: activators; actives 0.14% (n = 370,000); also: % of control where 0% means no effect; nearly all actives have a fitted effect of over 65% in size
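Galactose-induced alpha-syn yeast (OD600=0.02, raffinose-pregrown) + pinned cpd, 24 hr, 30 deg C; growth by BacTiter-Glo luminescence. Growth restoration scores as activation.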
Abeta rescue: compounds reversing amyloid beta toxicity in yeast | yeast expressing A-beta42, growth rescue, OD600, 48 h; response scale: 0% DMSO, 100% iron-clioquinol control | Potency, µM (top dose mostly 46.1 µM), usual class: activators | actives 0.063% (n = 410,000); also: nearly all actives have a fitted effect of over 55% in size
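Yeast A-beta toxicity model in growth medium with pinned compounds, 48 h at 30 C; growth read as absorbance at 600 nm. Normalized to FeCl3/clioquinol equimolar mix (positive) and DMSO (negative).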
Glioma ERSR ind: ER stress response induction in glioma. U87-MG GRP78 promoter luciferase reporter, 16 h. AID 602332. actives 0.02% (n = 420,000). Potency, µM, for inactives: top-dose activation, actives largely listed as activators; also: series mostly up to about 76 µM; % of control where 0% means no effect; nearly all actives have a fitted effect of over 35% in size
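ERSR induction read as luciferase luminescence (Bright-Glo, 10 min at room temperature) in stably transfected human U87-MG glioma cells exposed to compounds for 16 h, using GRP78 as sensor.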
FUS suppressor: suppressors of FUS proteinopathy in yeast; S. cerevisiae FUS-expressing, growth rescue, OD600, 24 h; Potency, µM (top dose mostly 76.6 µM), actives largely listed as activators; actives 0.24% (n = 390,000); AID 1347120;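 also: plate controls were DMSO vehicle for no effect and reference control for full effect; nearly all actives have a fitted effect of over 55% in size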
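FUS-expressing yeast, raffinose-pregrown, induced in 2% galactose minimal medium at OD 0.005; compounds in a dilution series, 24hr at 30C. Growth restoration read as absorbance at 600 nm. CP55940 positive control, DMSO negative.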
* marks the source's active call; other numbers are inactive results; i = inactive; ? = inconclusive; nt = not tested or not shown. Unless noted, calls follow the shape of the dose curve; as a rule, active = well fitted curve in the direction sought with a large enough effect; inconclusive = small, poorly fitted or top-dose-only effect, or another doubt; inactive = no such curve, though single readings can be large; an effect the other way counts as inactive or inconclusive. Potency is read from the fitted curve at half-maximal effect.

SMILES	MBNL1-CUG inh	TDP-43 yeast inh	aSyn yeast inh	Abeta rescue	Glioma ERSR ind	FUS suppressor
COc1cccc(CN2CCOc3ccc(CN4C[C@@H](C)O[C@@H](C)C4)cc3C2)c1OC	nt	nt	nt	nt	-1%	nt
Brc1ccc2c(c1)C(c1ccc(N3CCOCC3)cc1)=NNC(c1cccs1)=N2	2%	23%	-9%	i	32µM*	?
COc1ccc(NC(=O)c2cccc3c(-c4cccnc4)coc23)cc1	nt	10µM*	12%	i	-1%	i
O=C(/C=C/c1cccc(Br)c1)c1ccc2c(c1)OCO2	1%	11µM*	-12%	i	?	i
CCOC(=O)[C@@H]1[C@H]2COc3ccc(Br)cc3[C@H]2N2C(=O)N(c3ccc(C)cc3)C(=O)[C@]12C	4%	27%	1%	i	-5%	22µM*
Fc1ccc(/C=C/c2ccc3ccccc3n2)cc1	nt	nt	nt	nt	-3%	nt
CCc1nnc(NC(=O)[C@@H](NC(=O)c2ccc(C(C)(C)C)cc2)C(C)C)s1	-18%	-17%	11%	i	4%	28µM*
O=C1OCCC1Sc1nc2cc(Cl)ccc2n1Cc1ccccc1 (configuration not stated)	6%	35µM*	1%	i	-3%	i
CCN1C(=O)[C@H]2[C@@H](c3ccc(-c4ccccc4)cc3)N3CCC[C@@]3(C(=O)OC)[C@H]2C1=O	nt	35µM*	1%	?	5%	?
CC(=O)Nc1ccc(Nc2ncnc3c2c(-c2ccccc2)cn3-c2ccc(C)c(Cl)c2)cc1	nt	16µM*	nt	i	-6%	?
CC=Cc1cc(OC)c2c(c1)C(C)C(c1ccc(O)c(OC)c1)O2 (configuration not stated)	nt	35µM*	?	i	-1%	?
O=C(CCc1ccccc1)NNC(=S)NC(=O)c1ccc(Cl)cc1	-2%	14µM*	13µM*	?	5%	i
Cc1ccc(C2CN(C)C3(C(=O)Nc4ccccc43)C23COc2ccccc2C3=O)cc1 (configuration not stated)	3%	3.5µM*	3%	i	-3%	nt
O=C(C[n+]1cccc(Br)c1)c1ccccc1	7%	5%	2%	i	6%	i
O=C(Nc1ccc(Br)cc1)OCCN1CCCC12CCC(c1ccccc1)CC2 (configuration not stated)	nt	nt	nt	nt	nt	i
Clc1cccc(-n2ncc3c(NC4CCCCC4)ncnc32)c1	nt	16µM*	nt	i	-7%	i
CN(CC(=O)O)c1ccc(/C=C/c2ccnc3ccccc23)cc1	nt	nt	nt	nt	4%	nt
O=[N+]([O-])c1ccccc1-c1cc(-c2cc(Cl)ccc2O)n[nH]1	nt	13µM*	0%	i	3%	nt
CO[C@H]1[C@H](NC(=O)c2ccco2)c2ccccc2C12CCN(Cc1cccn1-c1ccccn1)CC2	nt	nt	nt	nt	-5%	nt
CC(C)c1c(C(=O)N(C)CC2CCCN(C)C2)cnn1-c1nccc(-c2cccs2)n1 (configuration not stated)	nt	nt	nt	nt	1%	nt
CCn1c2ccccc2c2cc(C=NNC(=O)CSc3nc4ccccc4c(=O)n3-c3ccccc3)ccc21	nt	nt	nt	nt	nt	i
O=C(Nc1cc(C(=O)N2CCN(CCO)CC2)c2c(c1)ncn2C1CCCC1)c1ccccc1	nt	nt	nt	nt	-3%	nt
COC(=O)C1=C(C)NC(COC(N)=O)=C(C(=O)OC(C)C)C1c1cccc(Cl)c1Cl (configuration not stated)	nt	nt	nt	nt	-4%	nt
O=C(NN=C1c2ccccc2-c2ccccc21)c1ccccc1	-3%	17%	-4%	i	4%	i
O=c1c2ccccc2n(Cc2ccno2)n1[C@@H](Cc1ccccc1)Cn1cc(C2CCCC2)nn1	nt	nt	nt	nt	nt	i
CC(=O)Nc1ccccc1-c1nc(CNC(=O)c2ccc(F)c(F)c2)c(C)o1	nt	nt	nt	nt	-5%	nt
Cc1cc(CNC(=O)c2cnn(-c3ncc4c(n3)-c3ccccc3CCC4)c2C2CC2)on1	nt	nt	nt	nt	-3%	nt
